# A selection: hits, their analogues and other compounds. The true share with any hit is near 5.1%.
# S1P4 antagonist: human S1P4 receptor antagonism. AID 1510. inhibition, % at 4.98 µM. S1P4-expressing cells, antagonist mode, reporter read-out. O95977. hit rate 0.26% among 220,000; in the data active means inhibition above about 29%;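 further: 0% = wells stimulated with agonist and 100% = vehicle wells without agonist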
# RAM inhibit: yeast RAM network inhibition; S. cerevisiae dse1pr::URA3 reporter, 5-FOA growth OD615, 2 d; analog-sensitive cbk1-as2 kinase mutant strain; inhibition, % at 50 µM; hit rate 1.8% among 190,000; AID 868;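 active means inhibition above a set limit, 3 SD over mean compound inhibition, cut at about 8.4% in these data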;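 further: 0% = DMSO-only wells with no growth and 100% = 10 µM 1-NA-PP1 full growth; inhibition rescues growth on 5-FOA so higher OD means more RAM inhibition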
# S1P4 agonist: human S1P4 receptor agonism. O95977. S1P4-expressing cell line, agonist reporter assay. activation, % at 4.98 µM. hit rate 0.35% among 220,000; in the data active means activation above about 11%;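 further: 0% = DMSO vehicle and 100% = reference agonist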
# Cl transport mod: modulates chloride dependent transport by human KCC2 | KCC2 cells, thallium flux FluoZin-2 fluorescence | B-score of Tl+ flux slope (higher = more flux/activation; lower = inhibition) at 10 µM | hit rate 2.2% among 190,000 | AID 1456;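 active means thallium flux slope and its plate-corrected score both differing from the plate sample mean at a set confidence after two filtering rounds, in either direction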;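 further: slope of fluorescence scaled to starting intensity during 10 to 20 s after thallium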
# Target sequence (Q9H2X9 whole entry, looked up): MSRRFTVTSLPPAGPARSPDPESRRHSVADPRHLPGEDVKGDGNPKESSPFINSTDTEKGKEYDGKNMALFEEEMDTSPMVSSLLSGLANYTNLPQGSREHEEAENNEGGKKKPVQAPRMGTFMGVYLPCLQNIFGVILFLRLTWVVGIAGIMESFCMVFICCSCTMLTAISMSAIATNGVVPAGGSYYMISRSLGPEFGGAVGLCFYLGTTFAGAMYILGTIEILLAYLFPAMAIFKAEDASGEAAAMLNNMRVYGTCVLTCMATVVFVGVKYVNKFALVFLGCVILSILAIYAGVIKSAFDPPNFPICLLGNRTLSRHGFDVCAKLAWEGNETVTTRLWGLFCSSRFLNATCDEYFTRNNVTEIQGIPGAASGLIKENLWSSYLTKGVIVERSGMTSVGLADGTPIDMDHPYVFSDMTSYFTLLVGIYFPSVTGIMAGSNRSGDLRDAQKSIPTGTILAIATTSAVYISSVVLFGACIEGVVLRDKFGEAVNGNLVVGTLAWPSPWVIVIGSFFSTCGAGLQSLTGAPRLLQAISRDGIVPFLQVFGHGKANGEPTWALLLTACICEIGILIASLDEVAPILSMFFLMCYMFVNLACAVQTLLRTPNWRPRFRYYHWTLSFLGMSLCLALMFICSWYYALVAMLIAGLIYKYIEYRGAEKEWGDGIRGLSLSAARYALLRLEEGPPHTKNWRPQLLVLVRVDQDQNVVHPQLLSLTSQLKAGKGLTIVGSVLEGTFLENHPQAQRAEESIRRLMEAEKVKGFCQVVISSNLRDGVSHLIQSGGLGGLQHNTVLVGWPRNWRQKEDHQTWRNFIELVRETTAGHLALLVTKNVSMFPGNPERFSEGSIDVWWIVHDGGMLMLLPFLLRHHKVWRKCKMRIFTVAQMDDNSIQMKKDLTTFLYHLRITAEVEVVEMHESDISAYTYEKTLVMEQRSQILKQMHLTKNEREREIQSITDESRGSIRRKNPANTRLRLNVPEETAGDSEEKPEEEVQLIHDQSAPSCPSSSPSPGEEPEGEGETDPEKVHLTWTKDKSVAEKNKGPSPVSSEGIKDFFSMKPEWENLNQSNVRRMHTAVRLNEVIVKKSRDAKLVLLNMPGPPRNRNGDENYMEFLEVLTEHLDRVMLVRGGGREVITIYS
# S1P3 antag-1: blocks the human S1P3 receptor | CHO S1P3 NFAT-BLA reporter, FRET fluorescence, antagonist mode | inhibition, % at 4.98 µM | hit rate 0.27% among 170,000;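 active means inhibition above the plate cutoff, the mean inhibition of test wells on that plate plus 3 SD, cut at about 28% in these data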;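 further: cells challenged with S1P at its EC80 of 0.8 µM; blue over green emission ratio from cleaved BLA substrate after 4 h stimulation; 0% = S1P-stimulated wells and 100% = unstimulated DMSO-only wells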
# ROMK mod: modulates human ROMK potassium channel activity | AID 1918 | P48048 | Tet-inducible ROMK, thallium flux fluorescence; actives lie on both sides | hit rate 2% among 130,000 | B-score at 10 µM;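 active means signal ratio slope over the read window, or its plate-corrected B-score, at least 3 SD from the plate mean, either direction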;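 further: B-score of the F/F0 ratio slope over 7 to 12 s after thallium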
# S1P3 antag-2: human S1P3 receptor antagonism, confirmation; shares compounds with S1P3 antag-1; CHO S1P3 NFAT-BLA reporter, FRET, antagonist mode; inhibition, % at 4.98 µM; hit rate 30% among 240;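 active means inhibition above the hit threshold that was computed for the earlier primary screen, cut at about 30% in these data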;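 further: 0% = S1P-stimulated wells and 100% = unstimulated DMSO-only wells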
# An asterisk follows results filed as active; i = inactive; . = no result given.
SMILES,S1P4 antagonist,RAM inhibit,S1P4 agonist,Cl transport mod,S1P3 antag-1,ROMK mod,S1P3 antag-2
O=[N+]([O-])c1ccc2c(c1)nc1n2CCCCC1,9,2,0,0.62,-12,-1.3,.
Cc1ccc2[nH]c(O)c(N=NC(N)=S)c2c1,14,.,1,0.7,-7,.,.
COc1cccc(NC(=S)N(CCCN2CCCC(C)C2)Cc2cccs2)c1 (centres undefined),12,0,0,-0.38,-4,-1.9,.
O=C(O)c1ccc(-c2ccc(/C=N/Nc3ccc([N+](=O)[O-])cc3)o2)cc1,6,.,3,i,29*,.,-1
c1ccc2c(c1)OCC(CNc1ncnc3sccc13)O2 (centres undefined),-14,2,-1,0.18,43*,.,26
COc1ccc(C(=O)NCc2ccc(-n3cccc3)cc2)cc1OC,-2,2,1,-0.78,41*,0.38,-15
Cc1cccc(Nc2sc(C(=O)c3cc4cc(Cl)ccc4o3)c(N)c2C#N)c1,-1,.,0,0.87,28*,.,2
CCOC(=O)CSc1nc2ccccc2c(=O)n1CC(C)C,12,2,0,0.16,-18,1.3,.
Clc1ccccc1C1=CC(c2ccco2)n2ncnc2N1 (centres undefined),0,.,0,-2.7,32*,.,7
O=c1c2ccccc2[nH]c(=S)n1CCN1CCCC1,-12,0,0,0.61,2,-0.58,.
Cc1ccc(NC(=S)N(CCCN2CCCC2)Cc2cccn2Cc2ccc(Cl)cc2)cc1Cl,1,4,0,-0.19,-8,.,.
OCCNCCCOc1cc(Cl)ccc1Cl,2,0,2,1,36*,.,-9
COc1cc(C2C3=C(CCCC3=O)Nc3[nH]n(-c4ccccc4)c(=O)c32)ccc1OC(C)=O (centres undefined),-9,-1,0,0.18,-21,-0.63,.
CCC(C)[C@H](NC(=O)N1CCC(C)CC1)C(=O)OC (some centres undefined),-9,.,0,1.2,-3,.,.
O=C(N/N=C/c1ccc(-c2ccc([N+](=O)[O-])cc2)o1)[C@H]1C[C@@H]1c1ccccc1,0,.,0,1,45*,.,63*
COc1cnc(-c2ccccn2)nc1Oc1ccc(F)cc1F,9,-1,1,-2.4,29*,0.21,-4
Cc1cccc(NCC(=O)N/N=C\c2cccc(Oc3ccccc3)c2)c1,-17,3,0,-0.068,-5,0.33,.
CNc1nc(Nc2ccccc2)nc(OCC(F)(F)F)n1,-6,2,-1,-0.26,39*,-0.14,-5
CCCOc1ccc(N2C(=O)CC(N(CCc3ccc(OC)cc3)C(=O)c3ccccc3)C2=O)cc1 (centres undefined),-21,.,0,-0.5,-6,0.7,.
COc1ccc2cc3cc(C(=O)NCc4cccnc4)oc3nc2c1,-8,2,-1,0.087,30*,-0.33,-3
O=C(Nc1ccc(Cl)cc1)Nc1cccc2nsnc12,0,.,-1,-0.28,29*,.,16
COc1ccc(C(=O)NC(Nc2ccc(C)cc2)C(Cl)(Cl)Cl)cc1 (centres undefined),-20,2,-1,0.9,44*,.,58*
CN(CC(=O)NC(=O)NC(C)(C)C)CC(=O)Nc1ccccc1Cl,-20,3,3,-0.57,11,-0.14,.
CCCCNC(=O)COC(=O)c1c2c(nc3ccccc13)/C(=C/c1cccs1)CC2,-27,4,2,0.32,37*,.,25
COc1ccc(OC)c(Nc2ccc(Nc3cc(OC)ccc3OC)nn2)c1,-1,2,0,-1.4,31*,-0.49,13
SMILES,S1P4 antagonist,RAM inhibit,S1P4 agonist,Cl transport mod,S1P3 antag-1,ROMK mod,S1P3 antag-2
Cc1ccc(S(=O)(=O)N2CCN(S(=O)(=O)N3CCCCCC3)CC2)cc1,15,4,-1,0.11,0,.,.
CN(C)/C=C/C(=C\C(=O)C(F)(F)F)Nc1ccc(C(F)(F)F)cc1,-13,0,1,-0.074,45*,0.51,-6
O=[N+]([O-])c1ccc(/C=C/C2=NN(c3ccccc3)C(c3ccco3)C2)o1 (centres undefined),-11,4,1,-0.75,38*,-0.05,9
CC(C)NC(=O)C1CCN(c2ccc(S(=O)(=O)N3CCOCC3)cc2Cl)CC1,2,.,1,0.49,-9,-0.097,.
Cc1nc2ccc(NC(=O)Cc3c(F)cccc3Cl)cc2s1,-14,.,0,0.057,-3,.,.
CC(C)(C)c1cc(C(=O)Nc2ccc(F)cc2)n(Cc2ccc(F)cc2)n1,11,.,0,-0.018,30*,0.045,24
O=C(NCc1ccco1)C(=S)N1CCCCC1,3,0,2,-0.72,28*,0.37,-10
CCOc1ccc(/C=C2\SC(=S)N(C)C2=O)cc1OC,0,.,-2,0.22,3,.,.
CCOC(=O)c1cnc(SC)nc1Oc1cccc(NC(=O)c2ccc(Cl)cc2)c1,-13,7,-1,.,.,-0.29,.
O=C(Nc1cccnc1)c1ccc(S(=O)(=O)N2CCCCCC2)cc1,-1,0,1,-0.58,.,0.4,.
O=C(CNc1n[nH]c(=O)[nH]c1=O)N/N=C/c1cccnc1,-6,2,0,-1.8,39*,.,-12
COc1ccc(C(=O)/C=C/c2ccccc2OC)c(OC(=O)c2ccc([N+](=O)[O-])cc2)c1,-22,.,1,-0.93,.,.,.
COc1cnc(-c2ccccn2)nc1NC(C)C,-4,-1,1,.,29*,-0.73,19
Cc1ccc(N(CC(=O)NCCSc2ccccn2)S(C)(=O)=O)cc1,11,1,1,-0.39,4,0.44,.
CNc1nc2cc([N+](=O)[O-])c([N+](=O)[O-])cc2nc1NC,-6,2,-2,-0.58,54*,.,34*
Cn1nc(-c2ccccn2)nc2c(=O)n(C)c(=O)nc1-2,104*,.,1,0.26,81*,.,90*
CC1C(c2ccccc2)N(C)C(c2ccccc2)CC1(O)c1ccc(F)cc1 (centres undefined),6,-1,-3,-0.87,31*,0.63,48*
CC(/C=N/NC(=O)c1cc(-c2cccn2C)n[nH]1)=C\c1ccccc1,6,.,1,-0.25,5,.,.
CN(C)c1cc[n+](CC(=O)c2ccc(-c3ccccc3)cc2)cc1,-19,3,0,-1.9,-5,0,.
C=CCn1c(O)c(C=Nc2ccc(CN3CCCCC3)cc2)c(=O)[nH]c1=S,-18,.,0,-0.23,42*,1,-6
COc1ccc(CNc2ccc([N+](=O)[O-])cc2C)cc1,-17,.,0,-0.35,-7,.,.
O=C(NCC1CCCO1)c1cc([N+](=O)[O-])ccc1Cl (centres undefined),-5,4,-2,2.8,-12,-0.02,.
Cc1cc(C)nc(SCC(=O)Nc2ccnc3ccccc23)n1,-11,2,-1,-1.3,30*,-0.6,8
CC(=O)c1c(C)[nH]c(C(=O)NC(C)c2ccccc2)c1C (centres undefined),-5,1,-3,-0.67,38*,0.96,-11
